# Assay results from article PMC11006913.
# Numbering of substitutions follows the chain as printed.
# Tests used:
# Assay in all cases: PBM; 200 nM protein, PBS
# Details in all cases: dsDNA, one strand shown
# [1] = molecular target: HOXB4 (Homo sapiens, UniProt P17483 148-234)
# [2] = molecular target: HOXB4 (Homo sapiens, UniProt P17483 148-234, V174I)
# [3] = molecular target: ALX1 (Homo sapiens, UniProt Q15699 118-204, L144V)
# [4] = molecular target: ALX1 (Homo sapiens, UniProt Q15699 118-204, L144R)
# Sequence of ALX1 (Homo sapiens, UniProt Q15699 118-204, L144R) (Q15699 118-204 L144R): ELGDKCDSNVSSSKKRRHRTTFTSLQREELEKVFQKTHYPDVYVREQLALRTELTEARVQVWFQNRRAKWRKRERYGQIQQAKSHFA
# [5] = molecular target: ALX1 (Homo sapiens, UniProt Q15699 118-204)
# Sequence of ALX1 (Homo sapiens, UniProt Q15699 118-204) (Q15699 118-204): as the sequence (Q15699 118-204 L144R) above, with R27L counted along it
# [6] = molecular target: VAX1 (Homo sapiens, UniProt Q5SQQ9 86-172)
# Sequence of VAX1 (Homo sapiens, UniProt Q5SQQ9 86-172) (Q5SQQ9 86-172): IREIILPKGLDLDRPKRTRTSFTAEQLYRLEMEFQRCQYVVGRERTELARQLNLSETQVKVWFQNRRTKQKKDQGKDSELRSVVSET
# [7] = molecular target: VAX1 (Homo sapiens, UniProt Q5SQQ9 86-172, T142I)
# Sequence of VAX1 (Homo sapiens, UniProt Q5SQQ9 86-172, T142I) (Q5SQQ9 86-172 T142I): as the sequence (Q5SQQ9 86-172) above, with T57I counted along it
# [8] = molecular target: VAX1 (Homo sapiens, UniProt Q5SQQ9 86-172, K157R)
# Sequence of VAX1 (Homo sapiens, UniProt Q5SQQ9 86-172, K157R) (Q5SQQ9 86-172 K157R): as the sequence (Q5SQQ9 86-172) above, with K72R counted along it
# [9] = molecular target: HOXD13 (Homo sapiens, UniProt P35453 263-343, T313R)
# Sequence of HOXD13 (Homo sapiens, UniProt P35453 263-343, T313R) (P35453 263-343 T313R): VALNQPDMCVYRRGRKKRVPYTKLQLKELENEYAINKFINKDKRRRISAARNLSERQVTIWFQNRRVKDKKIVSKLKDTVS
# [10] = molecular target: HOXD13 (Homo sapiens, UniProt P35453 263-343)
# Sequence of HOXD13 (Homo sapiens, UniProt P35453 263-343) (P35453 263-343): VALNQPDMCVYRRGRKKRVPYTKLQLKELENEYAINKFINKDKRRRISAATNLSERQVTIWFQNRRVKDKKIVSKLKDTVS
# [11] = molecular target: ALX3 (Homo sapiens, UniProt O95076 139-225)
# Sequence of ALX3 (Homo sapiens, UniProt O95076 139-225) (O95076 139-225): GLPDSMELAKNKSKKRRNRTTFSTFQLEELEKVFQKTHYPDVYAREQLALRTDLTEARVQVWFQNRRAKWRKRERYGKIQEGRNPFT
# [12] = molecular target: ALX3 (Homo sapiens, UniProt O95076 139-225, L168Q)
# Sequence of ALX3 (Homo sapiens, UniProt O95076 139-225, L168Q) (O95076 139-225 L168Q): as the sequence (O95076 139-225) above, with L30Q counted along it
# [13] = molecular target: HOXD13 (Homo sapiens, UniProt P35453 263-343, T313A)
# Sequence of HOXD13 (Homo sapiens, UniProt P35453 263-343, T313A) (P35453 263-343 T313A): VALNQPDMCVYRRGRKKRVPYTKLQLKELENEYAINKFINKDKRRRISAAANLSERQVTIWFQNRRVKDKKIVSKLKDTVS
# [14] = molecular target: ALX3 (Homo sapiens, UniProt O95076 139-225, L168V)
# Sequence of ALX3 (Homo sapiens, UniProt O95076 139-225, L168V) (O95076 139-225 L168V): as the sequence (O95076 139-225) above, with L30V counted along it
# [15] = molecular target: ALX3 (Homo sapiens, UniProt O95076 139-225, N203S)
# Sequence of ALX3 (Homo sapiens, UniProt O95076 139-225, N203S) (O95076 139-225 N203S): as the sequence (O95076 139-225) above, with N65S counted along it
# [16] = molecular target: PROP1 (Homo sapiens, UniProt O75360 56-141)
# Sequence of PROP1 (Homo sapiens, UniProt O75360 56-141) (O75360 56-141): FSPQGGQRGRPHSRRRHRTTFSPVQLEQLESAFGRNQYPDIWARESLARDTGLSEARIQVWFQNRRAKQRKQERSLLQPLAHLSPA
# [17] = molecular target: PROP1 (Homo sapiens, UniProt O75360 56-141, R99H)
# Sequence of PROP1 (Homo sapiens, UniProt O75360 56-141, R99H) (O75360 56-141 R99H): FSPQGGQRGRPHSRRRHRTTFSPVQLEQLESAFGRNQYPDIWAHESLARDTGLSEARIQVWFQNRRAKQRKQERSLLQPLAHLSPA
# [18] = molecular target: PROP1 (Homo sapiens, UniProt O75360 56-141, F88S)
# Sequence of PROP1 (Homo sapiens, UniProt O75360 56-141, F88S) (O75360 56-141 F88S): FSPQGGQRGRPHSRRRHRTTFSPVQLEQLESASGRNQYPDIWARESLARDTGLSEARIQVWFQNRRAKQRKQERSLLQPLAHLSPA
# [19] = molecular target: T1, NKX2-6 (Homo sapiens, UniProt A6NCS4 118-204)
# T1 sequence: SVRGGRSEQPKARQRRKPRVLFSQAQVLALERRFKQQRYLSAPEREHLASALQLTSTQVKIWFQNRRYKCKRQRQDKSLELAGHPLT
# [20] = molecular target: T2, NKX2-6 (Homo sapiens, UniProt A6NCS4 118-204, F151L)
# T2 sequence: T1 sequence with F34L
# [21] = molecular target: PITX2 (Homo sapiens, UniProt Q99697 72-157)
# [22] = molecular target: T3, PAX4 (Homo sapiens, UniProt O43316 9-242, F177V)
# T3 sequence: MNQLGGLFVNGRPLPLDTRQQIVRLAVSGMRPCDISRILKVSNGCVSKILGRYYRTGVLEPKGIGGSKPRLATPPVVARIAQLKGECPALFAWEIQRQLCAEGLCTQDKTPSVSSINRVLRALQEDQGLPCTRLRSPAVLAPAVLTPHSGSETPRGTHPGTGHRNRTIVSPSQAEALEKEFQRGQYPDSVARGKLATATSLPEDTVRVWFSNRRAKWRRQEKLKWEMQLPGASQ
# [23] = molecular target: T4, PAX4 (Homo sapiens, UniProt O43316 9-242, F177Y)
# T4 sequence: T3 sequence with V169Y
# [24] = molecular target: CRX (Homo sapiens, UniProt O43186 26-111, R41L)
# Sequence of CRX (Homo sapiens, UniProt O43186 26-111, R41L) (O43186 26-111 R41L): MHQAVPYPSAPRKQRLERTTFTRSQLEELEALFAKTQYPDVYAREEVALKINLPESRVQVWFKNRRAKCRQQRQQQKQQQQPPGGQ
# [25] = molecular target: SHOX (Homo sapiens, UniProt O15266 103-189)
# Sequence of SHOX (Homo sapiens, UniProt O15266 103-189) (O15266 103-189): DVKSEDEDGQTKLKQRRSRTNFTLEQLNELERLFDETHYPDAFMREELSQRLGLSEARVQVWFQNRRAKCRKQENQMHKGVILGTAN
# [26] = molecular target: CRX (Homo sapiens, UniProt O43186 26-111)
# Sequence of CRX (Homo sapiens, UniProt O43186 26-111) (O43186 26-111): as the sequence (O43186 26-111 R41L) above, with L16R counted along it
# [27] = molecular target: HOXA7 (Homo sapiens, UniProt P31268 116-202)
# Sequence of HOXA7 (Homo sapiens, UniProt P31268 116-202) (P31268 116-202): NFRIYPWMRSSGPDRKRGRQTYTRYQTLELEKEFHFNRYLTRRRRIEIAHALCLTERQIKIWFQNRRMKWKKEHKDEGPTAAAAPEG
# [28] = molecular target: CRX (Homo sapiens, UniProt O43186 26-111, E42D)
# Sequence of CRX (Homo sapiens, UniProt O43186 26-111, E42D) (O43186 26-111 E42D): as the sequence (O43186 26-111 R41L) above, with L16R, E17D counted along it
# [29] = molecular target: MSX2 (Homo sapiens, UniProt P35548 130-214, R199I)
# Sequence of MSX2 (Homo sapiens, UniProt P35548 130-214, R199I) (P35548 130-214 R199I): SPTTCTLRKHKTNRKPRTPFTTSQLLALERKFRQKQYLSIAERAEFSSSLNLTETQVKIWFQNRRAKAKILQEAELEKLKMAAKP
# [30] = molecular target: SHOX (Homo sapiens, UniProt O15266 103-189, R173C)
# Sequence of SHOX (Homo sapiens, UniProt O15266 103-189, R173C) (O15266 103-189 R173C): as the sequence (O15266 103-189) above, with R71C counted along it
# [31] = molecular target: MSX2 (Homo sapiens, UniProt P35548 130-214)
# Sequence of MSX2 (Homo sapiens, UniProt P35548 130-214) (P35548 130-214): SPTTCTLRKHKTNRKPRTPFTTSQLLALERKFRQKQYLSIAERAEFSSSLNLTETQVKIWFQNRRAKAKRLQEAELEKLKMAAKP
# [32] = molecular target: MSX2 (Homo sapiens, UniProt P35548 130-214, F161Y)
# Sequence of MSX2 (Homo sapiens, UniProt P35548 130-214, F161Y) (P35548 130-214 F161Y): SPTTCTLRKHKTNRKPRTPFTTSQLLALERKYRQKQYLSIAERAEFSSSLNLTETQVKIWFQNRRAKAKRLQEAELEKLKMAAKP
# [33] = molecular target: HOXA7 (Homo sapiens, UniProt P31268 116-202, W177C)
# Sequence of HOXA7 (Homo sapiens, UniProt P31268 116-202, W177C) (P31268 116-202 W177C): as the sequence (P31268 116-202) above, with W62C counted along it
# [34] = molecular target: NKX3-2 (Homo sapiens, UniProt P78367 192-278, P234S)
# Sequence of NKX3-2 (Homo sapiens, UniProt P78367 192-278, P234S) (P78367 192-278 P234S): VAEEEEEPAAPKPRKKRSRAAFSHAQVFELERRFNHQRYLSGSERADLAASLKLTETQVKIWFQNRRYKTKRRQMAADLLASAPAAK
# [35] = molecular target: NKX3-2 (Homo sapiens, UniProt P78367 192-278)
# Sequence of NKX3-2 (Homo sapiens, UniProt P78367 192-278) (P78367 192-278): as the sequence (P78367 192-278 P234S) above, with S43P counted along it
# Sequence of HOXB4 (Homo sapiens, UniProt P17483 148-234) (P17483 148-234): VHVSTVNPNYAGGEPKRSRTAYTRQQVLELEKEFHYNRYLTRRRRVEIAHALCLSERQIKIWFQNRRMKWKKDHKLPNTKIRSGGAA
# Sequence of HOXB4 (Homo sapiens, UniProt P17483 148-234, V174I) (P17483 148-234 V174I): as the sequence (P17483 148-234) above, with V27I counted along it
# Sequence of ALX1 (Homo sapiens, UniProt Q15699 118-204, L144V) (Q15699 118-204 L144V): as the sequence (Q15699 118-204 L144R) above, with R27V counted along it
sequence,measurement,setting,value
ACAACGAT,binding signal,[1],"9.88 upbm affinity estimate (log intensity, higher = more binding, comparable within an allelic series)"
same,binding signal,[2],"9.27 upbm affinity estimate (log intensity, higher = more binding, comparable within an allelic series)"
AGACCTAG,binding signal,[1],"7.5 upbm affinity estimate (log intensity, higher = more binding, comparable within an allelic series)"
same,binding signal,[2],"7.5 upbm affinity estimate (log intensity, higher = more binding, comparable within an allelic series)"
GTTATAGA,binding signal,[1],"9.85 upbm affinity estimate (log intensity, higher = more binding, comparable within an allelic series)"
same,binding signal,[2],"9.7 upbm affinity estimate (log intensity, higher = more binding, comparable within an allelic series)"
ATATGATG,binding signal,[1],"10 upbm affinity estimate (log intensity, higher = more binding, comparable within an allelic series)"
same,binding signal,[2],"10.1 upbm affinity estimate (log intensity, higher = more binding, comparable within an allelic series)"
TAGATTGA,binding signal,[1],"10.2 upbm affinity estimate (log intensity, higher = more binding, comparable within an allelic series)"
same,binding signal,[2],"10.3 upbm affinity estimate (log intensity, higher = more binding, comparable within an allelic series)"
CGGGATGC,binding signal,[3],"6.54 upbm affinity estimate (log intensity, higher = more binding, comparable within an allelic series)"
same,binding signal,[4],"6.46 upbm affinity estimate (log intensity, higher = more binding, comparable within an allelic series)"
same,binding signal,[5],"6.51 upbm affinity estimate (log intensity, higher = more binding, comparable within an allelic series)"
CGGGAAAG,binding signal,[3],"6.35 upbm affinity estimate (log intensity, higher = more binding, comparable within an allelic series)"
same,binding signal,[4],"6.49 upbm affinity estimate (log intensity, higher = more binding, comparable within an allelic series)"
same,binding signal,[6],"7.08 upbm affinity estimate (log intensity, higher = more binding, comparable within an allelic series)"
same,binding signal,[7],"7.2 upbm affinity estimate (log intensity, higher = more binding, comparable within an allelic series)"
same,binding signal,[5],"6.44 upbm affinity estimate (log intensity, higher = more binding, comparable within an allelic series)"
same,binding signal,[8],"7.08 upbm affinity estimate (log intensity, higher = more binding, comparable within an allelic series)"
CTCCCGGC,binding signal,[9],"9.46 upbm affinity estimate (log intensity, higher = more binding, comparable within an allelic series)"
same,binding signal,[10],"9.39 upbm affinity estimate (log intensity, higher = more binding, comparable within an allelic series)"
same,binding signal,[11],"7.57 upbm affinity estimate (log intensity, higher = more binding, comparable within an allelic series)"
same,binding signal,[12],"7.75 upbm affinity estimate (log intensity, higher = more binding, comparable within an allelic series)"
same,binding signal,[13],"9.4 upbm affinity estimate (log intensity, higher = more binding, comparable within an allelic series)"
same,binding signal,[14],"7.74 upbm affinity estimate (log intensity, higher = more binding, comparable within an allelic series)"
same,binding signal,[15],"7.67 upbm affinity estimate (log intensity, higher = more binding, comparable within an allelic series)"
CTGGGGGA,binding signal,[11],"7.77 upbm affinity estimate (log intensity, higher = more binding, comparable within an allelic series)"
same,binding signal,[12],"7.72 upbm affinity estimate (log intensity, higher = more binding, comparable within an allelic series)"
same,binding signal,[14],"7.67 upbm affinity estimate (log intensity, higher = more binding, comparable within an allelic series)"
same,binding signal,[15],"7.72 upbm affinity estimate (log intensity, higher = more binding, comparable within an allelic series)"
CGGGCTGC,binding signal,[16],"6.7 upbm affinity estimate (log intensity, higher = more binding, comparable within an allelic series)"
same,binding signal,[17],"6.83 upbm affinity estimate (log intensity, higher = more binding, comparable within an allelic series)"
same,binding signal,[18],"6.68 upbm affinity estimate (log intensity, higher = more binding, comparable within an allelic series)"
AATATAAA,binding signal,[9],"10.7 upbm affinity estimate (log intensity, higher = more binding, comparable within an allelic series)"
CCCGAGCC,binding signal,[19],"9.42 upbm affinity estimate (log intensity, higher = more binding, comparable within an allelic series)"
same,binding signal,[20],"9.3 upbm affinity estimate (log intensity, higher = more binding, comparable within an allelic series)"
ATTAAAGC,binding signal,[19],"11.1 upbm affinity estimate (log intensity, higher = more binding, comparable within an allelic series)"
CCGTGCGC,binding signal,[21],"7.97 upbm affinity estimate (log intensity, higher = more binding, comparable within an allelic series)"
GATTATTA,binding signal,[22],"10.6 upbm affinity estimate (log intensity, higher = more binding, comparable within an allelic series)"
same,binding signal,[23],"11 upbm affinity estimate (log intensity, higher = more binding, comparable within an allelic series)"
CTTAAGCA,binding signal,[24],"10.3 upbm affinity estimate (log intensity, higher = more binding, comparable within an allelic series)"
AGCATTAG,binding signal,[24],"10.1 upbm affinity estimate (log intensity, higher = more binding, comparable within an allelic series)"
ATTACTTA,binding signal,[15],"8.71 upbm affinity estimate (log intensity, higher = more binding, comparable within an allelic series)"
GCCTCGCC,binding signal,[25],"7.06 upbm affinity estimate (log intensity, higher = more binding, comparable within an allelic series)"
same,binding signal,[26],"8.26 upbm affinity estimate (log intensity, higher = more binding, comparable within an allelic series)"
same,binding signal,[27],"8.38 upbm affinity estimate (log intensity, higher = more binding, comparable within an allelic series)"
same,binding signal,[28],"8.29 upbm affinity estimate (log intensity, higher = more binding, comparable within an allelic series)"
same,binding signal,[29],"9.34 upbm affinity estimate (log intensity, higher = more binding, comparable within an allelic series)"
same,binding signal,[30],"7.02 upbm affinity estimate (log intensity, higher = more binding, comparable within an allelic series)"
same,binding signal,[31],"9.36 upbm affinity estimate (log intensity, higher = more binding, comparable within an allelic series)"
same,binding signal,[32],"9.46 upbm affinity estimate (log intensity, higher = more binding, comparable within an allelic series)"
same,binding signal,[33],"8.26 upbm affinity estimate (log intensity, higher = more binding, comparable within an allelic series)"
same,binding signal,[34],"10.6 upbm affinity estimate (log intensity, higher = more binding, comparable within an allelic series)"
same,binding signal,[24],"8.24 upbm affinity estimate (log intensity, higher = more binding, comparable within an allelic series)"
same,binding signal,[35],"10.4 upbm affinity estimate (log intensity, higher = more binding, comparable within an allelic series)"
CCTGCCTC,binding signal,[25],"7.13 upbm affinity estimate (log intensity, higher = more binding, comparable within an allelic series)"
same,binding signal,[26],"8.19 upbm affinity estimate (log intensity, higher = more binding, comparable within an allelic series)"
same,binding signal,[28],"8.2 upbm affinity estimate (log intensity, higher = more binding, comparable within an allelic series)"
same,binding signal,[29],"9.6 upbm affinity estimate (log intensity, higher = more binding, comparable within an allelic series)"
same,binding signal,[30],"7.13 upbm affinity estimate (log intensity, higher = more binding, comparable within an allelic series)"
same,binding signal,[31],"9.51 upbm affinity estimate (log intensity, higher = more binding, comparable within an allelic series)"
same,binding signal,[32],"9.51 upbm affinity estimate (log intensity, higher = more binding, comparable within an allelic series)"
same,binding signal,[24],"8.18 upbm affinity estimate (log intensity, higher = more binding, comparable within an allelic series)"
